Results on 61 compounds are retold here after PubChem BioAssay AID1347076 (National Center for Advancing Translational Sciences (NCATS), 2019).

Structures are written as SMILES. Screen size: about 400,000 compounds; about 13,000 (3.2%) were called active. Roughly 18% stayed inconclusive and do not appear here. The entries come from a sample that favours actives as a whole. Values without a mark were called inactive. Calls follow the shape of the dose curve; as a rule, active = well fitted cell-killing curve with a large enough effect; inconclusive = small, poorly fitted or top-dose-only effect, or effect the other way; inactive = flat fitted curve, though single readings scatter.
% is scaled to controls: 0 for no effect and ±100 for the full control effect; potency is read from the fitted curve at half-maximal effect.

The experiment can be described thus: qHTS assay for MDR1-selective chemotherapeutics: Primary screen using the drug-selected MDR subline cells KB-V1. Also: nearly all actives have a fitted effect of over 60% in size. Conditions: KB-V1 MDR cells viability, CellTiter-Glo, 72 h; series mostly up to 46.1 µM; activity change, negative = cytotoxicity: at the top concentration. An excerpt:
A prime difficulty in effectively treating cancer is the development of cellular resistance to multiple structurally unrelated anticancer drugs, a phenomenon known as multidrug resistance (MDR). […] Numerous strategies to overcome P-gp-mediated MDR have been explored, including the design of drugs that evade recognition and efflux, and development of inhibitors to block efflux and restore drug accumulation. […] An alternative approach is to exploit resistance by identifying drugs that target MDR cells over the non-resistant parental cells from which they were selected. […] The development of MDR1-selective agents represents a new strategy for resolving multidrug resistance, as it remains a long-standing clinical challenge for cancer chemotherapy.
Our goal is to identify compounds that selectively kill P-gp-expressing MDR cells. We will identify MDR1-selective compounds by comparing toxicity of compounds in the screening library against parental, drug-naive (KB-3-1) adenocarcinoma cells as well as their drug-selected MDR sub-line (KB-V1). The differential toxicity of compounds against these two cell lines will be used to identify MDR1-selective compounds, whose cytotoxicity is potentiated, rather than diminished, by P-gp expression. This assay will be utilized to conduct a quantitative high-throughput screen (qHTS) in collaboration with the NIH Chemical Genomics Center to identify selective agents, and probe hits arising from the screen will be validated using secondary assays and characterized through a well-established follow-up research program. This screen was run against the entire NCGC library collection of about 400,000 compounds.
NIH Molecular Libraries Probe Production Network [MLPCN]
NIH Chemical Genomics Center [NCGC]
PI: Michael Gottesman, National Cancer Institute, NIH
Briefly, 5 microL of media containing either KB-V1 cells (columns 1-2, 4-48) are dispensed into Greiner white, treated solid-bottom 1536-well assay plates (media-only control is added to column 3). Compounds are then transferred via Kalypsys pin tool equipped with 1536-pin array (10 nL slotted pins, V&P Scientific, San Diego, CA). Following addition of compound, the plates are incubated at 37 degrees C for 72 hours. CellTiter-Glo (2.5 µL/well) is then added, and the plates are read in a ViewLux reader (Perkin-Elmer, clear luminescence filter, 1 second exposure, 1x binning) following a 10 minute incubation. All cells are dispensed in DMEM phenol-red free media containing 10% FBS.
Library plates were screened starting from the lowest and proceeding to the highest concentration. Vehicle-only plates, with DMSO being pin-transferred to columns 5-48, will be inserted uniformly at the beginning and the end of each library in order to monitor and record any shifts in the background, which can be affected by reagent dispensers or loss in enzyme activity over time. Screening data will be corrected, normalized, and concentration-effect relationships will be derived by using publicly-available NCGC, NCATS curve fitting algorithms (http://ncgc.nih.gov/pub/openhts).
A general note: qHTS replaces the single test concentration by a dilution series.
Regarding `O=C(Nc1ccc(N2CCOCC2)cc1)c1cccc2c(-c3ccc(F)c(F)c3)coc12`, the “activity change, negative = cytotoxicity” value was -1.2%. The same measure, in the same setting: as for `COc1ccc2c(C)c(CCC(=O)NCc3ccc(OC)c(OC)c3)c(=O)oc2c1`, the figure is -7.69%; as for `Cc1cccc(NC(=O)CSc2nc3c(oc4ccccc43)c(=O)n2-c2ccc(F)cc2)c1`, 2.03%. On to `COC(=O)Nc1nc2ccc(Sc3ccccc3)cc2[nH]1`, for which the Potency was 1.16 µM (active). For `CCC(c1nnnn1Cc1ccccc1)N(Cc1cc2cc(OC)ccc2[nH]c1=O)CC1CCCO1` (stereo unspecified), the “activity change, negative = cytotoxicity” value was -4.04%. Consider `CC(C)CCNC(=O)C(C)N(C(=O)Cn1nnc(-c2ccc(F)cc2)n1)C1CCCC1` (stereo unspecified), for which the “activity change, negative = cytotoxicity” value is 0.71%.

For `COc1ccc(C2=Nn3c(nnc3-c3ccccc3OC)SC2)cc1OC1CCCC1`, the Potency is 5.8 µM (active).

As to `COc1ccc(NC(=O)C(c2ccncc2)n2c(=O)c(-c3cc4ccccc4[nH]3)nc3ccccc32)cc1` (stereo unspecified), the “activity change, negative = cytotoxicity” value was -0.812%. Same read-out and setting: the figure for `O=C(CN1CCN(S(=O)(=O)c2ccc(Cl)s2)CC1)N1CCCCC1` is 0%. As for `O=c1[nH]c(N2CCN(Cc3ccc4c(c3)OCO4)CC2)nc2c1CCCC2`, the “activity change, negative = cytotoxicity” value is 0.611%. `COC(=O)N(C)C[C@@H]1OCc2cnnn2CCCC(=O)N([C@@H](C)CO)C[C@@H]1C`: the “activity change, negative = cytotoxicity” value was 0.072%. `CCc1nnc(NC(=O)CSc2nnc(Cc3ccccc3)n2-c2ccc(OC)cc2)s1`: the “activity change, negative = cytotoxicity” value is 10.7%. Same read-out and setting: the figure for `COc1ccccc1CNC(=O)NCc1noc2ccc(C)cc12` is 0%. Regarding `Nc1nc2c(ncn2[C@@H]2O[C@H](CNS(=O)(=O)N3CCc4ccccc4C3)[C@@H](O)[C@H]2O)c(=O)[nH]1`, the “activity change, negative = cytotoxicity” value was 1.53%. The same measure, in the same setting: the figure for `C[C@@H]1CN([C@H](C)CO)C(=O)CCCn2cc(nn2)CO[C@H]1CN(C)S(C)(=O)=O` is -10.7%; for `O=[N+]([O-])c1ccccc1OCCCCN1CCCCC1` it is -24.1%. As to `Cc1ccc(-c2nc3c(Cl)cc(C(F)(F)F)cn3c2Cc2cccc(Cl)c2)cc1`, the “activity change, negative = cytotoxicity” value was -0.482%. Still for that read-out and setting: as for `COc1ccc(S(=O)(=O)N[C@@H]2C=C[C@@H](CC(=O)N3CCc4ccccc4C3)O[C@@H]2CO)cc1`, the figure is -1.54%; as for `Cc1ccc(NC(=O)Cn2sc3ccccc3c2=O)cc1`, -4.65%; as for `COc1ccccc1CNC(=O)CCn1c(=O)sc2ccccc21`, -7.38%. Still for that read-out and setting: the figure for `O=C(CSc1ncc(CO)n1Cc1ccc(Cl)cc1)NCc1ccc(F)cc1` is -6.64%. In the case of `CCn1cc(C(=O)N2CCN(C3CCCCC3)CC2)c2cc(OC)c(OC)cc2c1=O`, the “activity change, negative = cytotoxicity” value was 17.4%. Take `CCOC(=O)C1CCN(c2ncnc3c2oc2ccc(Br)cc23)CC1`: the Potency is 20.6 µM (active). Consider `O=C(CN1CCc2ccccc2C1)Nc1cccc(S(=O)(=O)N2CCOCC2)c1`, for which the Potency was 18.4 µM (active). `COc1ccc(C(C)C)cc1-c1ccc2nncn2c1`: the “activity change, negative = cytotoxicity” value is 0.562%. `CCCCNC(=O)c1nc(C2CCN(S(=O)(=O)c3ccc(F)c(F)c3)CC2)oc1-c1cccc(C(F)(F)F)c1`: the “activity change, negative = cytotoxicity” value was -6.49%. Turning to `COc1cc2nc(C#Cc3nc4cc(OC)c(OC)cc4[nH]3)[nH]c2cc1OC`, the “activity change, negative = cytotoxicity” value was 4.7%. On the same count and under the same terms, as for `CC(C)Oc1cc(F)ccc1-c1cc(C(=O)Nc2cccc(Cl)c2)[nH]n1`, the figure is 0%; as for `CCN(CC)CCN(C(=O)c1ccc(S(=O)(=O)N2CCOCC2)cc1)c1nc2cc3c(cc2s1)OCCO3`, -7.69%. The same measure, in the same setting: the figure for `O=C(CS(=O)(=O)c1cccc2nsnc12)N1CCN(c2cccc(Cl)c2)CC1` is 0%; for `Nc1cc(=O)c2[nH]cnc2[nH]1` it is 11.3%; for `CCOC(=O)c1ccc2[nH]c3c(c2c1)CCCC3NC=O` (stereo unspecified) it is -6.76%. On to `COc1ccccc1NC(=O)CSc1nnc(CNC(=O)c2ccccc2F)o1`, for which the “activity change, negative = cytotoxicity” value is 0%. Still for that read-out and setting: as for `Cc1ccc(-n2ncc3c(N4CCC(C(N)=O)CC4)ncnc32)cc1`, the figure is -12.2%; as for `Cc1ccc(C(NC(=O)C2CCN(CCOc3ccc(Cl)cc3Cl)CC2)c2ccccn2)cc1` (stereo unspecified), 0.551%. The same measure, in the same setting: as for `Cc1ccc(Cc2c(-c3ccc(Cl)cc3)nc3c4ccccc4ccn23)cc1`, the figure is 0%. On the same count and under the same terms, the figure for `O=S1(=O)CC(N2CCN(CCO)CC2)CN1Cc1cn(Cc2cccc(Cl)c2)nn1` (stereo unspecified) is -3.69%. Regarding `O=[N+]([O-])c1ccc(CN2CC(N3CC=CC3)CS2(=O)=O)cc1` (stereo unspecified), the “activity change, negative = cytotoxicity” value is -6.04%.

Turning to `COc1cc2[nH]c(C)c(CCN3CCN(c4ccccc4)CC3)c2cc1OC`, the “activity change, negative = cytotoxicity” value is -6.06%. The same measure, in the same setting: the figure for `Cc1ccccc1N1CCN(CC(=O)NCc2ccc(Cl)cc2)CC1` is -0.77%; for `COc1ccc(CCNC(=O)c2cn(C)c3ccc(S(=O)(=O)N(C)C4CCCCC4)cc3c2=O)cc1OC` it is 6.74%; for `CN1OC[C@@H]2CN(C(=O)C(C)(C)C)[C@H](c3ccc(-n4ccnc4)cc3)C[C@@H]21` it is 0%. Turning to `CCOC(=O)N1CCN(C(c2cccnc2)c2ccc3cccnc3c2O)CC1` (stereo unspecified), the Potency was 16.4 µM (active). Take `CCCn1nc(C(=O)OCc2nc(N)nc(Nc3ccccc3C)n2)c2ccccc2c1=O`: the Potency is 20.6 µM (active).

For `O=C(Nc1ccc2nc(SCC(=O)N3CCc4ccccc43)sc2c1)c1ccccc1F`, the “activity change, negative = cytotoxicity” value is 4.97%. `O=C(CNS(=O)(=O)c1ccccc1)N1CCN(C(=O)c2ccco2)CC1`: the “activity change, negative = cytotoxicity” value is 6.15%. Regarding `CNC(=O)C1CN(C(=O)c2cccc(S(=O)(=O)N3CCc4ccccc43)c2)c2ccccc2O1` (stereo unspecified), the “activity change, negative = cytotoxicity” value is -22.8%. For the compound `COc1ccccc1CNc1nc(Nc2ccccc2Cl)c2sccc2n1`, the “activity change, negative = cytotoxicity” value was -8.34%.

Consider `O=C1CCC[C@@H]2C[C@@]3(C[C@@H]4CCN1[C@H]24)Nc1ccccc1NC3=NCc1ccccc1`, for which the “activity change, negative = cytotoxicity” value is -4.8%. `CCOC(=O)/C(=C\c1ccc([N+](=O)[O-])cc1)C(=O)c1cc(C(C)=O)c(Nc2ccccc2)s1`: the Potency is 8.2 µM (active). For `COc1cccc(CNc2nc(NCc3cccs3)nc3ccsc23)c1`, the “activity change, negative = cytotoxicity” value was -10.1%.

Take `Cc1cccc(C)c1NC(=O)COC(=O)c1c(C)nn(-c2ccccc2)c1C`: the “activity change, negative = cytotoxicity” value is -18.2%. Still for that read-out and setting: the figure for `CNC(=O)C[C@H]1C(=O)N(Cc2ccccc2)C[C@@H]1CSC` is 1.19%. For the compound `O=C(Cc1ccc([N+](=O)[O-])cc1)Nc1ccc(C(=O)N2CCOCC2)cc1`, the “activity change, negative = cytotoxicity” value is -16.5%.

With `Cc1ccc(-c2noc(CSc3nnc(-c4cccs4)n3C)n2)cc1`, the Potency was 13 µM (active). `COc1ccc(CCN(C(=O)COc2ccccc2)c2nc(-c3ccccc3)cs2)cc1OC`: the Potency is 5.8 µM (active). Regarding `N#Cc1cnn2cc(CCN3CCOCC3)c(-c3ccc(F)cc3)nc12`, the “activity change, negative = cytotoxicity” value is -3.16%. Consider `CCOC(=O)c1cccc(NC(=O)CCn2nnc3ccccc32)c1`, for which the Potency is 8.2 µM (active). Take `COc1ccccc1Cc1c(-c2ccc(Cl)cc2)nc2c3ccccc3ccn12`: the “activity change, negative = cytotoxicity” value is -28%. Turning to `COc1cc2c(cc1OC)C(Cc1cc(OC)c(OC)cc1[N+](=O)[O-])=NCC2`, the Potency is 9.2 µM (active). As for `Brc1nc2ncnc(NCc3ccco3)c2[nH]1`, the “activity change, negative = cytotoxicity” value is -7.71%.
